This is a sample that favours compounds with a hit; in the whole collection about 0.42% have one here.
Tb PGK inh – blocks T. brucei phosphoglycerate kinase. PGK/GAPDH coupled, Kinase-Glo luminescence, 60 min. 380,000 tested, 0.043% active. Potency, µM (highest dose often 57.5 µM), for the others: top-dose activity change, negative = inhibition, actives largely listed as inhibitors; further: on the % scale 0 is the no-effect control and ±100 the full control effect; nearly all actives have a fitted effect of over 60% in size
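Recombinant glycosomal PGK reaction used 1,3-bisphosphoglycerate generated in-well by GAPDH (100nM final) in 100mM TEA pH 7.6, 5mM MgCl2, 0.01% Tween-20. After 60 minutes at room temperature, ATP was read by Kinase-Glo Plus luminescence end-point.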
B2AR arrestin – agonists driving beta-arrestin recruitment to human beta2-adrenergic receptor. P07550. beta-arrestin recruitment to beta2AR, cell-based reporter. Potency, µM (top dose mostly 46.1 µM), without a hit: at the highest dose activation, actives largely listed as activators. 330,000 tested, 0.02% active;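 further: 0% = DMSO controls and full agonism = EC100 isoproterenol or metaproterenol; nearly all actives have a fitted effect of over 65% in size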
Tb PFK inh-1 – inhibitors of T. brucei phosphofructokinase; 330,000 tested, 0.17% active; O15648; Potency, µM (series often up to 57.5 µM), inactives show at the top dose activity, negative = inhibition, most hits filed as inhibitors; T. brucei PFK, ADP-Glo luminescence;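 further: 0% = uninhibited 1x PFK enzyme wells and -100% = no-enzyme wells; nearly all actives have a fitted effect of over 60% in size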
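In TEA buffer at pH 8.0 with 5 mM MgCl2, enzyme (1.25 nM) converted F6P (0.5 mM) and ATP (0.1 mM) for 45 min at room temperature. ADP product was read by luciferase luminescence.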
BCR signal inh – chronic active BCR signaling inhibition; Potency, µM (titrated, usually from 46.1 µM), without a hit: at the highest dose activity change, negative = inhibition, hits mostly inhibitors; AID 493014; 340,000 tested, 0.05% active; ABC-DLBCL IkBa-CBG/CBR reporter, luminescence ratio, 4 h; active means well fitted inhibition curve with a large enough effect in the signal ratio, with a control signal flat, not every such curve was filed as active; inconclusive means small, poorly fitted or top-dose-only effect, or effect the other way, or a change in a side signal; the % refers to the signal ratio;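 further: plate controls were basal doxycycline-induced cells for no effect and cells given 10 µM MG132 for full effect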
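Cell line TMD8 (human ABC DLBCL), stably expressing tet-inducible CBG68-IkBa fusion and CBR; IMDM/0.5% FBS; cpd up to 46 uM; dox induction, 4 h, 37C/5% CO2; dual luminescence; green/red ratio; MG132 control.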
Pin1 inh – inhibitors of human Pin1; 390,000 tested, 0.009% active; Potency, µM (titrated, usually from 115 µM), for inactives: at the top dose activity, negative = inhibition, actives largely listed as inhibitors; Q13526; Pin1 FP peptide displacement, HiFluor488, 10 min; AID 504891; active means well fitted inhibition curve with a large enough effect in the polarisation, with a control signal flat, not every such curve was filed as active; inconclusive means small, poorly fitted or top-dose-only effect, or effect the other way, or a change in a side signal; inactive means no such curve, though single readings can be large or run the other way; the % refers to the polarisation; further: on the % scale 0 is the no-effect control and ±100 the full control effect
GLS inhibitor – glutaminase GLS (human) inhibition | O94925 | GLS enzymatic activity, qHTS titration | Potency, µM (series often up to 45.5 µM), for the others: top-dose activity change, negative = inhibition, usual class: inhibitors | 410,000 tested, 0.21% active | AID 624170; further: on the % scale 0 is the no-effect control and ±100 the full control effect
Target sequence (O94925 whole entry, looked up): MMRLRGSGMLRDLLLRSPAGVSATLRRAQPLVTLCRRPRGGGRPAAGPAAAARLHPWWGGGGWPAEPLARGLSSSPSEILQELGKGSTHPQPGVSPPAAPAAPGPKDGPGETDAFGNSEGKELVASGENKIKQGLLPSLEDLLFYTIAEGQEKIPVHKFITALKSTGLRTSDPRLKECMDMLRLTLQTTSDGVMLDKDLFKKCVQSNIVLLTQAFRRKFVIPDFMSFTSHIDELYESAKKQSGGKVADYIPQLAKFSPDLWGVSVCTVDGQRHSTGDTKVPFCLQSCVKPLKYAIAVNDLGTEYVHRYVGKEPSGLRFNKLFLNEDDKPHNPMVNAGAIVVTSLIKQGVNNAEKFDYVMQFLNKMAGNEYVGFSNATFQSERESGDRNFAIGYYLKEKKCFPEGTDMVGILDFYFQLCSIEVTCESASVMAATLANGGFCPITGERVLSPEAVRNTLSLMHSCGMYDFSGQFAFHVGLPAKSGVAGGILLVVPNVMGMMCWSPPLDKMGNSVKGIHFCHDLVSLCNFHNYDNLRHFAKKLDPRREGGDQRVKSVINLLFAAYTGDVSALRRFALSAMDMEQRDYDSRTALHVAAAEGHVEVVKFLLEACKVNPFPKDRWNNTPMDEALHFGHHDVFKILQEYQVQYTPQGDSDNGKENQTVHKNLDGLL
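Compounds were pin-transferred onto hKGA, after which L-glutamine (1 mM solution) and a detection mix of glutamate oxidase, HRP and Amplex Red were added. Initial and 30 min RT fluorescence reads were collected.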
Tb PFK KinaseGlo – orthogonal confirmation of T. brucei phosphofructokinase inhibitors | shares compounds with Tb PFK inh-1 | Tb PFK enzyme, ATP depletion, Kinase-Glo Plus luminescence | Potency, µM (top dose mostly 57.5 µM), for the others: at the top dose inhibition | 1,100 tested, 47% active | AID 504636; calls by dose curve; further: nearly all actives have a fitted effect of over 60% in size
Tb PFK inh-2 – validation of T. brucei phosphofructokinase inhibitors; Potency, µM (highest dose often 57.5 µM), for inactives: at the highest dose activity change, negative = inhibition, hits mostly inhibitors; purified T. brucei PFK, ADP-Glo luminescence, 45 min; shares compounds with Tb PFK inh-1; 1,100 tested, 41% active;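 further: plate controls were full PFK enzyme control for no effect and no enzyme control for full effect; nearly all actives have a fitted effect of over 60% in size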
Active calls of the source: *; i = inactive; ? = inconclusive; nt = not tested or not shown; [ ] = remark or other dose. Unless noted, the call rests on the fitted dose curve; in most records, active means well fitted curve in the direction sought with a large enough effect; inconclusive means small, poorly fitted or top-dose-only effect, or another doubt; inactive means no such curve, though single readings can be large; an effect the other way counts as inactive or inconclusive. Potency means the concentration at half of the fitted maximal effect.

SMILES	Tb PGK inh	B2AR arrestin	Tb PFK inh-1	BCR signal inh	Pin1 inh	GLS inhibitor	Tb PFK KinaseGlo	Tb PFK inh-2
CN1c2ccccc2C(NCCCCCCC(=O)O)c2ccc(Cl)cc2S1(=O)=O (configuration not stated)	nt	nt	nt	nt	nt	3.7%	nt	nt
CC1CN(S(=O)(=O)c2cc(C(=O)NCc3ccncc3)ccc2Cl)CC(C)O1 (configuration not stated)	-3.4%	-0.3%	?	-0.1%	-7.3%	5.0%	?	?
Nc1nonc1-n1nnc(C(=O)N/N=C/C=C/c2ccccc2)c1CSC1=NCCS1	5.1%	0.1%	0.0%	?	48.2%	4.8%	nt	nt
O=C(CN1CCOCC1)Nc1ncc(Cc2cccc(Cl)c2)s1	nt	0.0%	?	-0.7%	-3.2%	2.9%	?	?
COC(=O)c1[nH]c2ccc(C)cc2c1NC(=O)CN1CCCc2ccccc21	-7.0%	0.1%	?	?	32.6%	10.7%	-29.7%	?
O=C(Cn1sc2ccccc2c1=O)NC12CC3CC(CC(C3)C1)C2	-2.3%	-0.3%	4.26µM*	?	-2.6%	?	?	9.53µM*
O=C(NCc1cccnc1)Nc1ccccc1Cl	5.9%	0.4%	-3.8%	-11.9%	-3.2%	0.2%	nt	nt
CSc1ccccc1NC(=O)CN(C)C(=O)Cn1c(=O)oc2ccccc21	i	-1.4%	-1.5%	?	-5.1%	-13.3%	nt	nt
Cc1nc2c(C(=O)N3CCC4(CC3)OCCO4)cnn2c(C)c1Cc1cccc(Cl)c1	9.1%	-1.0%	-3.8%	4.7%	6.1%	0.1%	nt	nt
Cc1ccc(NC2=C(NC(=O)c3ccccc3)C(=O)c3ccccc3C2=O)cc1Cl	i	-0.9%	?	5.6%	-4.4%	14.8%	?	6.75µM*
CN(C)CCO	nt	nt	nt	nt	nt	-6.9%	nt	nt
CCn1c(CCNC(=O)c2ccc(OC)cc2)nnc1SCc1ccc(Cl)c(Cl)c1	-5.4%	-0.8%	16.9µM*	-2.2%	2.5%	10.7%	12µM*	23.9µM*
CC(=O)Nc1cc(C(=O)CSc2nnc(C3CC3)n2C2CC2)ccc1O	-1.3%	-0.1%	?	2.9%	?	0.7%	?	?
CCOC(=O)C1CCN(/C=C2/C(=O)NC(=O)N(Cc3ccco3)C2=O)CC1	?	0.2%	?	-0.7%	-2.8%	7.08µM*	?	?
Cc1ccc(C)c2nc3sc(C(=O)O)cc3cc12	-0.5%	-0.3%	?	?	2.9%	0.0%	-22.8%	?
Cc1ncc([N+](=O)[O-])n1CC(=O)Nc1ccc(F)c(F)c1	i	-0.7%	?	1.7%	6.9%	-12.8%	?	?
CC(=O)N1CCN(CC(=O)Nc2ccc(C#N)c(Cl)c2)CC1	-9.0%	0.1%	-4.8%	-11.2%	-0.5%	1.4%	nt	nt
CN(C)C(=O)Oc1ccc(Br)cc1C(=O)Nc1ccc(F)c(Cl)c1	-4.7%	-0.3%	1.8%	?	-0.2%	-0.6%	nt	nt
Clc1ccc(CN2C3=NCCN3c3ccccc32)cc1Cl	-1.2%	-0.5%	6.75µM*	?	12.4%	6.7%	3.01µM*	6.01µM*
COc1ccc(NC(=O)CN2C(=O)CN=C(c3ccccc3)c3ccccc32)c(OC)c1	-11.9%	nt	nt	?	-1.7%	-8.2%	nt	nt
CCN(CC)CCOC(=O)c1ccc(N/C=C(/C#N)c2nc(-c3ccc4c(c3)OCO4)cs2)cc1	i	0.1%	?	1.8%	?	-5.3%	-30.2%	?

Screening data as filed in PubChem.
